In article doi:10.1101/2024.03.05.583629:

Target: pT7_6His-AlfaTag-HOXD13 (human, UniProt P35453 263-343)
Test: PADIT-seq
Settings: dsDNA, one strand shown

pT7_6His-AlfaTag-HOXD13, sequence (P35453 263-343): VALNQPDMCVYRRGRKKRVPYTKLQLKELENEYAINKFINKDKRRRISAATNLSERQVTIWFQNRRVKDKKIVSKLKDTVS

| Sequence | binding signal |
| --- | --- |
| CTCGAGGATATCAAGATCTGGCCTCGGCCTTTTATACGGAACCTCTAGCTAGCCGACTCACTATAGGGATAATCGCCCTGAGCAAAGACC | 2.32 ± 0.0734 log2FC |
| CTCGAGGATATCAAGATCTGGCCTCGGCAAAGTAAAAGGAACCTCTAGCTAGCCGACTCACTATAGGGATAATCGCCCTGAGCAAAGACC | 0.197 ± 0.0829 log2FC |
| CTCGAGGATATCAAGATCTGGCCTCGGCGCATTAAAAGGAACCTCTAGCTAGCCGACTCACTATAGGGATAATCGCCCTGAGCAAAGACC | 1.77 ± 0.0683 log2FC |
| CTCGAGGATATCAAGATCTGGCCTCGGCATTTTAACGGGAACCTCTAGCTAGCCGACTCACTATAGGGATAATCGCCCTGAGCAAAGACC | 1.87 ± 0.0803 log2FC |
| CTCGAGGATATCAAGATCTGGCCTCGGCCGCCCATCAGGAACCTCTAGCTAGCCGACTCACTATAGGGATAATCGCCCTGAGCAAAGACC | -1.02 ± 0.114 log2FC |
| CTCGAGGATATCAAGATCTGGCCTCGGCATGCTAAAAGGAACCTCTAGCTAGCCGACTCACTATAGGGATAATCGCCCTGAGCAAAGACC | 0.0523 ± 0.0889 log2FC |
| CTCGAGGATATCAAGATCTGGCCTCGGCACGGTAAAAGGAACCTCTAGCTAGCCGACTCACTATAGGGATAATCGCCCTGAGCAAAGACC | 0.528 ± 0.077 log2FC |
| CTCGAGGATATCAAGATCTGGCCTCGGCCGAATAAAAGGAACCTCTAGCTAGCCGACTCACTATAGGGATAATCGCCCTGAGCAAAGACC | 1.27 ± 0.0923 log2FC |
| CTCGAGGATATCAAGATCTGGCCTCGGCATTTTAGTAGGAACCTCTAGCTAGCCGACTCACTATAGGGATAATCGCCCTGAGCAAAGACC | 1.68 ± 0.0834 log2FC |
| CTCGAGGATATCAAGATCTGGCCTCGGCACACTAAAAGGAACCTCTAGCTAGCCGACTCACTATAGGGATAATCGCCCTGAGCAAAGACC | 0.427 ± 0.0841 log2FC |
